# Test results reported in PubChem BioAssay AID1851 (National Center for Advancing Translational Sciences (NCATS), 2009).
# Values joined by “and” are separate entries in the source; they are usually repeats but may differ in a detail not shown here. Equal values may be shown once. The campaign covered roughly 16,000 compounds. About 5,700 (36%) were called active. Inconclusive results (about 24%) are left out. Calls come from the whole dose curve; as a rule, active = well fitted curve in the direction sought with a large enough effect; inconclusive = small, poorly fitted or top-dose-only effect, or effect the other way; inactive = no such curve, though single readings can be large or run the other way. The list shows a part of the results.
# Molecular target: Cytochrome P450 1A2 (Homo sapiens) (UniProt P05177)
# Assay: Cytochrome panel assay with activity outcomes
# Conditions: recombinant CYP, pro-luciferin dealkylation, luminescence, p450-cyp1a2; series mostly up to 57.1 µM
# % is set by controls: 0 for no effect and ±100 for the full control effect.
# Chain of Cytochrome P450 1A2 (Homo sapiens) (P05177 whole entry, looked up): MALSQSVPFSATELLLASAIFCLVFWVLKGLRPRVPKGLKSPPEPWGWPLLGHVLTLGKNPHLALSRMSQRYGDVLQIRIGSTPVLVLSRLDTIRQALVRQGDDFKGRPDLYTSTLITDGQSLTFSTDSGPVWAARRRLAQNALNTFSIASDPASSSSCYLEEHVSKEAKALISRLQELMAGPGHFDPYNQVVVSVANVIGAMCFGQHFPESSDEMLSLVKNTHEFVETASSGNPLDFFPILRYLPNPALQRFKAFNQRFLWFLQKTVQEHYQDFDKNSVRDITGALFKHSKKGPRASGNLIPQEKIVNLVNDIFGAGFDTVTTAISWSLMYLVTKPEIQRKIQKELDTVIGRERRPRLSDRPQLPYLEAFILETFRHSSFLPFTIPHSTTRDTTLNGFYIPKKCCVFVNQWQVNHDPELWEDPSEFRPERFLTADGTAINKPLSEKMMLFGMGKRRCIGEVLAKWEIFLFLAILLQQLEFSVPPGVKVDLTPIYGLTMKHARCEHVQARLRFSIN
SMILES,"activity, negative = inhibition",AC50
CC(=O)OC[C@H]1O[C@@H](CCO/N=C2/[C@H]3O[C@@H]3[C@@H](O)[C@H]3[C@H]2CCn2c(=O)n(-c4ccccc4)c(=O)n23)C=C[C@@H]1OC(C)=O,-3.93% [at 11.4 µM] (inactive),–
NC(=O)c1ccc(-c2ncc(-c3ccccc3)o2)cc1,–,0.631 µM (active)
Nc1nc(Br)c2c(F)cccc2c1-c1ccc(F)cc1,–,1.26 µM (active)
CCNc1ncc2nc(-c3ccccc3)c(=O)n(C3CC3)c2n1,–,2.51 µM (active)
COc1ccc(NC(=O)c2ccc(C)cc2Cl)c([N+](=O)[O-])c1,–,2 µM (active)
CN1CCN(CCCN2c3ccccc3Sc3ccc(Cl)cc32)CC1,–,1 µM (active) and 2.51 µM (active)
CCOC(=O)c1c(NC(=O)/C=C/c2ccc3c(c2)OCO3)sc(C)c1C,–,inactive
Nc1ncnc2nn([C@H]3O[C@@H](CO)[C@@H](O)[C@H]3O)nc12,-11.4% [at 11.4 µM] (inactive),–
COc1ccc(NC(=O)c2ccc(-c3ccc(-c4noc(C)n4)cc3C)cc2)cc1N1CCN(C)CC1,–,inactive
O=S(=O)(N/N=C/c1ccc2c(c1)OCCO2)c1ccc(Cl)cc1,–,11.2 µM (active)
Cc1noc(C)c1-c1nc(N2CCOCC2)c2ccccc2n1,–,0.316 µM (active)
CCC(C(=O)NC(C)(C)C)N(C(=O)Cn1nnc(-c2cccs2)n1)c1cnc2ccccc2c1 (configuration not stated),–,inactive
CC(C)=CCC/C(C)=C/CO/N=C1/C[C@@H](O)[C@@H](O)[C@@H]2[C@@H]3C(=O)N(C(C)(C)C)C(=O)[C@H]3CC[C@H]12,-9.03% [at 11.4 µM] (inactive),–
COCCNc1cc(-c2c(C)noc2C)ncn1,–,10 µM (active)
CCOc1ccc2[nH]c(=O)c(CN(CCc3ccccc3)C(=O)N3CCCC3)cc2c1,–,14.1 µM (active)
CC(=O)[C@@H]1CC[C@@H]2[C@@H]3C[C@H](C)C4=CC(=O)CC[C@@]4(C)[C@H]3[C@H](O)C[C@]21C,-9.89% [at 25.6 µM] (inactive),–
Cc1sc(NC(=O)C2CCCCC2C(=O)O)c(C(N)=O)c1C (configuration not stated),–,inactive
NC1=NC(=O)/C(=C/c2cccs2)S1,–,1.41 µM (active)
Cc1nc2cnc(N3CCN(C)CC3)nc2n(C)c1=O,–,12.6 µM (active)

SMILES,"activity, negative = inhibition",AC50
C=CCC(C)(NCc1ccccc1)c1ccco1 (configuration not stated),–,inactive
Cc1cn(CC[C@H](N)C(=O)O)c(=O)[nH]c1=O,-9.38% [at 11.4 µM] (inactive),–
Cc1ccc(N=Nc2c(O)c3ccccc3[nH]c2=O)c(S(=O)(=O)N(C)C)c1,-14.6% [at 2.29 µM] (inactive),–
Cn1c(-c2sc(=S)n(-c3ccccc3)c2N)nc2ccccc21,–,0.708 µM (active)
CC(=O)c1ccc(-n2nnnc2SCC(=O)Nc2cccc(NC(=O)c3ccco3)c2)cc1,–,0.501 µM (active)
O=C(Nc1ccc2c(c1)OCCO2)c1cccc2nc3ccccc3nc12,–,2 µM (active)
COc1ccc(NC2=NC(=S)N(c3ccc(C)cc3)C23CCCCC3)cc1,–,inactive
CCn1cc(-c2nnnn2-c2ccc(Cl)cc2)c(=O)c2ccccc21,–,inactive
O=[N+]([O-])c1ccc(/C=N/N/C(=N/c2ccccn2)c2ccccn2)cc1,–,12.6 µM (active)
CCN1CCc2c(sc(N)c2C(N)=O)C1,–,inactive
Cc1ccc(C2Nc3ccccc3C(=O)N2Cc2ccco2)cc1 (configuration not stated),–,15.8 µM (active)
N#Cc1cccc(-c2cncnc2NCc2cccnc2)c1,–,5.01 µM (active)
COc1ccccc1N1CCN(C(=O)/C=C/c2ccc3c(c2)OCO3)CC1,–,25.1 µM (active)
Cc1ccc2nc(Cc3ccc(N)cc3)[nH]c2c1,–,3.98 µM (active)
COc1ccc(NC(=O)CC#N)cc1OC,–,15.8 µM (active)
CC(C)C(=O)N[C@H]1CCCN1C(=O)/C=C\c1ccccc1,1.37% [at 11.4 µM] (inactive),–
CCOC(=O)c1cc2c(C(F)(F)F)cc(-c3ccccc3)nc2o1,–,3.55 µM (active)
CN(C)/N=N\c1nc[nH]c1C(N)=O,-11.7% [at 25.6 µM] (inactive),–
COC(=O)C(C(=O)OC)C(C[N+](=O)[O-])c1ccc(OC)c(OC)c1 (configuration not stated),–,inactive

SMILES,"activity, negative = inhibition",AC50
COc1ccc(C2N=C(N)N=C(N)N2c2ccccc2OC)cc1OC (configuration not stated),–,inactive
COCCn1c(=O)c(CCc2ccccc2)nc2cnc(OC)nc21,–,10 µM (active)
O=C(COc1ccc(Cl)cc1)N(Cc1ccccc1)c1ccccn1,–,2.24 µM (active)
CCCC[S@@](=N)(=O)CC[C@@H](N)C(=O)O,–,inactive
CC(=O)Nc1ccc(-c2cc(-c3ccc(NC(C)=O)cc3)nc(-c3ccccc3)n2)cc1,–,inactive
Cn1c(=O)c2cc(S(=O)(=O)NCCC(=O)Nc3ccc(Cl)cc3)ccc2n(C)c1=O,–,inactive
COc1ccc2c(Cl)c(-c3nnco3)sc2c1,–,0.794 µM (active)
CS(=O)(=O)N(Cc1cc2ccccc2[nH]c1=O)C1CCCCC1,–,inactive
Cc1cnc(CNc2ncncc2-c2ccc(N(C)C)cc2)cn1,–,3.16 µM (active)
Cc1cc(C)c(C#N)c(OCC(=O)c2ccc(Br)cc2)n1,–,1.26 µM (active)
O=C(O)C1=C/C(=C(/c2ccccc2)c2cc(C(=O)O)c(O)c3ccccc23)c2ccccc2C1=O,-21.5% [at 11.4 µM] (inactive) and -13.1% [at 11.4 µM] (inactive),–
O=C(N/N=C1/C[C@@H](O)[C@@H](O)[C@@H]2[C@H]3C(=O)N(c4ccc(F)cc4F)C(=O)[C@@H]3CC[C@@H]12)OCc1ccccc1,-2.1% [at 11.4 µM] (inactive),–
N#Cc1cccc(-c2nc(NCc3cccnc3)c3ccccc3n2)c1,–,0.251 µM (active)
Cn1ccc2cc3c(cc21)CCN3C(=O)Nc1cccnc1,–,25.1 nM (active) and 3.98 nM (active)
Cc1ccc(N(C(=O)C(F)(F)F)C(C(=O)NC2CCCCC2)c2cccs2)cc1C (configuration not stated),–,inactive
CN1CCCCC1=NCCCn1cnc2c1c(=O)n(C)c(=O)n2C,–,inactive
CCOC(=O)CC(NC(=O)c1cccs1)c1ccc(OCC)cc1 (configuration not stated),–,12.6 µM (active)
Cc1cc(-c2cccc([N+](=O)[O-])c2)nc2ccc3ccccc3c12,–,0.631 µM (active)
COc1cc(C2C(C(=O)OCCC#N)=C(C)NC3=C2S(=O)(=O)c2ccccc23)cc(OC)c1OC (configuration not stated),–,inactive
